In the library only some 3.1% were active in any assay of this set; here they are far more common.
FGF22 binding – binders of human FGF22 protein, primary screen, FGF22 synaptogenesis inhibitor project, biophysical, thermal shift, single point; AID 651658, 2012; actives 1.5% (n = 340,000); activity (Tm shift, normalised), % at 9.99 µM; recombinant FGF22 thermal shift, SYPRO orange fluorescence; percent of sucrose octasulfate shift, DMSO zero;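 active = mean Tm shift, scaled 0 neutral to 100 positive control, at about 1.3% or above, every replicate too, limit read from the data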
SIRT5 inh – SIRT5 desuccinylase inhibitors, primary screen, biochemical, fluorescence imaging, single point, set 5; Purified SirT5, succinyl-peptide AMC, trypsin-coupled fluorescence; actives 1.1% (n = 330,000); inhibition, % at 15 µM; NAD-dependent protein deacylase sirtuin-5, mitochondrial (Homo sapiens), Q9NXA8; in the data active = inhibition above about 15%
Casp6 inh – human caspase-6 inhibitors, primary screen, biochemical, VEID-R110 fluorescence, single point, set 2; AID 686996, 2013; purified caspase-6, Z-VEID-R110 cleavage fluorescence; inhibition, % at 12.5 µM; actives 0.53% (n = 350,000);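 active = mean inhibition across replicates at least about 35%, with every replicate also reaching that limit, limit read from the data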;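 also: 0% = median of neutral control wells and 100% = no fluorescence left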
ERAP1 inh – human ERAP1 aminopeptidase inhibitors, primary screen, biochemical, single point, plate reader; recombinant ERAP1, Leu-AMC fluorescence, 60 min; actives 0.15% (n = 340,000); Endoplasmic reticulum aminopeptidase 1 (Homo sapiens), Q9NZ08; inhibition, % at 10.7 µM;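 active = mean replicate inhibition of at least 30%, or all replicates individually reaching that 30% level; inactive = mean below 30% and not every replicate reaching it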;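 also: 0% = neutral control wells and 100% = L-leucinethiol positive control wells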
* marks the source's active call; other numbers are inactive results; nt = not tested or not shown; ! = a repeat was not active.

SMILES | FGF22 binding | SIRT5 inh | Casp6 inh | ERAP1 inh
CC(C)C#Cc1cnc2c(c1)C(=O)N([C@@H](C)CO)C[C@H](C)[C@H](CN(C)C(=O)Nc1cccc(F)c1)O2 | -0.4 | -2.4 | 0.7 | 2.8
O=C(N/N=C/c1ccc(O)cc1O)C(=O)N/N=C/c1ccc(O)cc1O | -0.1 | 4.9 | 39.4* | 4.4
CC(=O)Nc1cccc(/C(C)=N/Nc2nc3ccccc3s2)c1 | 43.1* | -3.4 | 4.3 | -1.1
Cc1noc(C)c1S(=O)(=O)Nc1ccc2c(c1)C(=O)N([C@H](C)CO)C[C@@H](C)[C@H](CN(C)Cc1ccc(C(F)(F)F)cc1)OCCCC[C@H](C)O2 | -0.1 | 17.7* | 3.8 | 0.4
CN(Cc1ccccc1)C(=O)C1CCN(S(=O)(=O)c2ccc3nc4c(c(C(=O)O)c3c2)CCCC4)CC1 | -0.7 | 11.5 | 61.6* | -4.7
Cc1cc2c(cc1S(=O)(=O)N1CCN(c3ccccc3)CC1)OCCN2C | -0.2 | 2.3 | -1.2 | 1.6
COc1ccc(CN(C)C[C@H]2Oc3ccc(NS(=O)(=O)c4cn(C)cn4)cc3CC(=O)N([C@@H](C)CO)C[C@H]2C)cc1 | nt | 0.4 | nt | nt
CC(C)(C)c1ccc(CC(=O)N2CCC2(C)C(=O)Nc2cccc3cccnc23)cc1 (stereo not given) | -0.3 | -1.0 | 0.4 | 0.2
O=C(O)c1cc2ccc(O)cc2oc1=O | -0.1 | -57.8 | 6.6 | nt
Cc1cc(C)nc(NS(=O)(=O)c2ccc(NC(=O)c3cc(-c4ccccc4)nc4ccccc34)cc2)n1 | 0.2 | nt | -2.2 | -3.4
Cc1ccc(/C=N/NC(=O)c2cc(C3CC3)nc3ccccc23)o1 | 43.4* | -1.3 | 0.5 | 3.3
COc1ccc(C(=O)NCC(=O)N2CCCC(C)C2)cc1OC (stereo not given) | 43.1* | -2.4 | 1.7 | 7.3
CCOc1ccc(CCNC(=O)CCS(=O)(=O)c2ccc(OC)cc2)cc1OCC | 0.8 | 1.5 | 38.5* | -3.1
CCOc1[nH]n(-c2ccccc2)c(=O)c1C=NCC(=O)OC | 43.4* | 0.9 | -0.5 | -1.2
CC(C)(C)C1CCC(OC(=O)C[N+]2(C)CCCC2)CC1 (stereo not given) | 0.0 | -0.1 | -4.8 | 40.9*
Cc1cn(CC(=O)NCCCn2ccnc2)c(=O)[nH]c1=O | 0.3 | 15.3* | -0.2 | nt
CO[C@@H]1CN(C)C(=O)c2ccc(NS(C)(=O)=O)cc2OC[C@@H](C)N(C(=O)C2CCOCC2)C[C@H]1C | 0.2 | 1.3 | -0.9 | -2.0
CC1(C)Cc2ccccc2C(/C(C#N)=N/O)=N1 | 42.9* | 1.6 | 0.4 | 5.2
C[C@@H]1CN([C@H](C)CO)S(=O)(=O)c2ccc(C#Cc3cccc(F)c3)cc2O[C@@H]1CN(C)CC1CC1 | -0.2 | 15.2* | 2.1 | -0.7
c1ccc(-c2nn3c(-c4ccccc4)nnc3o2)cc1 | -0.2 | -2.8 | 2.1 | 2.1
O=C(c1ccncc1)N1CC2(C1)[C@@H](c1ccccc1)[C@@H](CO)N2CC1CCCC1 | 0.0 | 18.0* | 0.2 | 0.8
C[C@H](CO)N1C[C@H](C)[C@H](CN(C)S(=O)(=O)c2ccc(Cl)cc2)OCc2cnnn2CCCC1=O | 0.1 | 15.4*! | 1.4 | -1.8
COc1ccc(NC(=O)NNC(=O)COc2ccc(Cl)cc2C)cc1OC | -0.1 | 0.5 | -0.2 | 0.4
CN1c2ccc(-c3cccc(F)c3)cc2[C@@H]2[C@@H](CCN2C(=O)Cc2ccccc2)[C@H]1CO | -0.1 | -3.9 | -1.9 | -1.5
CCN1C(=O)[C@H]2[C@@H](c3ccccc3)N[C@]3(CCCN(Cc4ccccc4)C3=O)[C@H]2C1=O | -0.1 | 23.6* | 4.5 | -1.1
SMILES | FGF22 binding | SIRT5 inh | Casp6 inh | ERAP1 inh
O=C(Cn1c2ccc(F)cc2c2nc3n(c(=O)c21)CCS3)NC1CCCC1 | 0.2 | -1.3 | 52.3* | -3.5
CC(C)(C)OC(=O)N1CCC[C@H]1c1nnc(SCc2ccc(Cl)cc2)o1 | 0.2 | -3.4 | -0.3 | 6.2
CCOC(=O)/C(CCC[N+](C)(CC)CC)=N\O | -0.1 | -6.4 | -13.2 | 111.4*
CNC(=O)C[C@H]1CC[C@@H]2[C@H](COc3ccc(NC(=O)Nc4ccccc4OC)cc3C(=O)N2C)O1 | 0.6 | -7.0 | 3.1 | 0.9
S=c1[nH]nc(-c2ccccc2)n1/N=C/c1cccs1 | nt | nt | 4.0 | -0.5
C[C@H](CO)N1C[C@H](C)[C@@H](CN(C)S(=O)(=O)c2cn(C)cn2)Oc2ccc(NC(=O)C3CC3)cc2CC1=O | -0.6 | 16.4* | 0.7 | 1.3
O=C(CSCc1ccc(Cl)cc1)Nc1cc([N+](=O)[O-])ccc1O | nt | -1.3 | -0.7 | -3.2
C[C@H]1CN([C@@H](C)CO)C(=O)Cc2cc(NC(=O)NC3CCCCC3)ccc2O[C@@H]1CN(C)C(=O)Nc1ccc2c(c1)OCO2 | -0.4 | -0.3 | 1.2 | 1.1
CO[C@H]1CN(C)C(=O)c2ccc(NS(=O)(=O)c3cn(C)cn3)cc2OC[C@@H](C)N(CC2CC2)C[C@@H]1C | -0.2 | 0.9 | -2.0 | -2.1
COc1ccc(-c2cc(C(F)(F)F)nc(S(=O)(=O)CCCC(=O)Nc3cccnc3Cl)n2)cc1OC | 42.3 | -2.0 | -1.2 | 49.5*
COCC(=O)N(C)C[C@H]1Oc2ncc(Br)cc2C(=O)N([C@@H](C)CO)C[C@H]1C | -0.1 | 16.7*! | 0.5 | 3.8
CC(=O)N(C)c1ccc(NC(=O)COc2ccc(Br)cc2C)cc1 | 0.0 | 3.3 | 0.8 | 1.1
COC(=O)Nc1ccc(S(=O)(=O)Nc2ccc(C(=O)O)cc2)cc1 | 43.2* | -5.5 | 0.5 | -2.4
O=C1c2ccccc2C(=O)c2[nH]cnc21 | -0.2 | -3.2 | 12.2 | 1.5
CSc1ccccc1C(=O)N1CCN(c2cccc(Cl)c2)CC1 | 43.4* | 0.7 | -2.2 | 3.2
COc1ccc([C@H]2N[C@]3(CCCN(Cc4cccn4C)C3=O)[C@H]3C(=O)N(C)C(=O)[C@@H]23)cc1 | 0.3 | 34.2* | 11.1 | -0.4
C[C@H]1CN([C@@H](C)CO)S(=O)(=O)c2ccc(C3=CCCCC3)cc2O[C@H]1CN(C)C(=O)C1CCC1 | -0.5 | 4.5 | -0.9 | -1.6
O=C1c2ccccc2C(=O)C1(CO)c1ccccc1 | 0.0 | -7.2 | 38.4* | -0.1
C[C@H](CO)N1C[C@H](C)[C@H](CN(C)S(=O)(=O)c2ccc(Cl)cc2)Oc2c(NS(=O)(=O)c3ccc(F)cc3)cccc2C1=O | -0.2 | 2.5 | -1.7 | -0.1
CCCC#Cc1ccc2c(c1)O[C@H](CN(C)C(=O)c1ccccc1F)[C@H](C)CN([C@H](C)CO)S2(=O)=O | -1.2 | 18.0* | 3.7 | 3.3
